The panel holds about 79,000 compounds, 15% with a hit somewhere; the sample as a whole holds those more often. A number with no mark means an inactive call. The source made the active and inactive calls. Cut-off read from the data, not from the text of the source: active = growth inhibition above about 70%; inactive = the rest.
Test: NCI Yeast Anticancer Drug Screen. Data for the rad18 strain (AID 177)
Settings: S. cerevisiae rad18 mutant growth inhibition; at 1.2 µM; active compounds read high
How it was run: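 Readout: growth inhibition vs vehicle controls. Cells: genetically altered yeast strain, DNA repair defect.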

SMILES | growth inhibition
S=C(S)NN1CCOCC1 | 87% (active)
COc1cc2c3c(cccc3c1)C(=O)N(CCN(C)C)C2=O | -34%
COC(=O)C1=C(C)NC(C)=C(C(=O)OCCCN2CCC(c3ccccc3)(c3ccccc3)CC2)C1c1cccc([N+](=O)[O-])c1 (configuration not stated) | -7%
c1ccc2c(c1)Oc1cccc3cccc-2c13 | 22%
Cc1ccc(CCC2=CCCc3c2ccc2ccccc32)cc1 | -4%
CNC(=O)OCc1c(COC(=O)NC)c(-c2ccc(Cl)c(Cl)c2)n2c1CCC2 | -39%
Clc1ccccc1C1OC1c1ccccc1Cl (configuration not stated) | -59%
O=[N+]([O-])c1cc(CCl)ccc1CCl | 32%
S=c1[nH]nc(Nc2ccc(Cl)cc2)s1 | -3%
Cn1ccnc1Oc1ccc(Cl)cc1 | -7%
BrCc1cccc2ccc3cccc(CBr)c3c12 | -4%
O=C1c2ccccc2-c2nc3ccccc3nc21 | -47%
CCCCCCCCCCCCCCCCCCNC | 17%
Oc1ccc(NCn2c(=S)sc3ccccc32)cc1 | -1%
O=C1C2CC[C@@H]3C(=O)C(Cl)(Cl)[C@@H]3CCC2C1(Cl)Cl (some centres not stated) | 59%
CC[n+]1ccc2c(C)c3[nH]c4ccc(O)cc4c3c(C)c2c1 | -23%
Cc1ccc(-n2cc(-c3ccc(Cl)cc3)c(C#N)c2N)cc1 | -5%
CC(=O)[O][Bi]([c]1ccccc1)[c]1ccccc1 | 15%

SMILES | growth inhibition
CC1=C(SCCO)C(=O)c2ccccc2C1=O | -12%
C/C(=N\O)C1CC2C=C(C#N)C1N(Cc1ccccc1)C2 (configuration not stated) | 5%
CC(Br)C(=O)c1ccc2cc(Br)c3ccccc3c2c1 (configuration not stated) | 5%
Nc1nc(-c2cccnc2)cc(-c2cc(-c3cccnc3)nc(N)n2)n1 | -2%
CCC(C)COC(=O)c1ccc(N=Cc2ccc(C=Nc3ccc(C(=O)OCC(C)CC)cc3)cc2)cc1 (configuration not stated) | -1%
Oc1cccc2c(Cl)ccnc12 | 33%
O=C(O)c1cccc(-c2c3ccc(=O)cc-3oc3cc(O)ccc23)c1 | -3%
CN(CCc1ccccn1)c1ccc2c(c1)Cc1ccccc1-2 | 46%
Cc1cc(S(=O)(=O)/N=C(/NN)NNc2cccc(C(F)(F)F)n2)c(S)cc1Cl | 0%
O=C1C2C(C(=O)N1c1ccc(OCc3ccccc3)cc1)C1c3ccccc3C2C2CCCCN21 (configuration not stated) | -3%
Nc1ccccc1CC(O)C(=O)O (configuration not stated) | 1%
O=C(O)C1CCCCC1c1c2ccc(=O)c(O)c-2oc2c(O)c(O)ccc12 (configuration not stated) | -8%
Cc1ccc2ccc(O)cc2c1 | -21%
O=C1C(=O)c2ccccc2C=C1[N+](=O)[O-] | 22%
COC(=O)c1ccc(NCC2=CC(=O)C=CC2=O)cc1O | 18%
C(CCSC1=NCCN1)CSC1=NCCN1 (tested in a mixture with another compound) | 26%
N#Cc1c(N)[nH]c2ccc(Sc3ccccc3)cc12 | 12%
CC[C@@]1(O)C(=O)OCc2c1cc1n(c2=O)Cc2cc3c(N)cccc3nc2-1 | -10%

Same assay, conditions: S. cerevisiae rad18 mutant growth inhibition; at 3.7 µM; active compounds read high

SMILES | growth inhibition
S=C(S)NN1CCOCC1 | 67%
COc1cc2c3c(cccc3c1)C(=O)N(CCN(C)C)C2=O | -18%
COC(=O)C1=C(C)NC(C)=C(C(=O)OCCCN2CCC(c3ccccc3)(c3ccccc3)CC2)C1c1cccc([N+](=O)[O-])c1 (configuration not stated) | 9%
c1ccc2c(c1)Oc1cccc3cccc-2c13 | 26%
Cc1ccc(CCC2=CCCc3c2ccc2ccccc32)cc1 | -1%
CNC(=O)OCc1c(COC(=O)NC)c(-c2ccc(Cl)c(Cl)c2)n2c1CCC2 | -46%
Clc1ccccc1C1OC1c1ccccc1Cl (configuration not stated) | -48%
O=[N+]([O-])c1cc(CCl)ccc1CCl | 66%
S=c1[nH]nc(Nc2ccc(Cl)cc2)s1 | 2%
Cn1ccnc1Oc1ccc(Cl)cc1 | -1%
BrCc1cccc2ccc3cccc(CBr)c3c12 | 0%
O=C1c2ccccc2-c2nc3ccccc3nc21 | -38%
CCCCCCCCCCCCCCCCCCNC | 7%
Oc1ccc(NCn2c(=S)sc3ccccc32)cc1 | -5%
O=C1C2CC[C@@H]3C(=O)C(Cl)(Cl)[C@@H]3CCC2C1(Cl)Cl (some centres not stated) | 85% (active)
CC[n+]1ccc2c(C)c3[nH]c4ccc(O)cc4c3c(C)c2c1 | 2%
Cc1ccc(-n2cc(-c3ccc(Cl)cc3)c(C#N)c2N)cc1 | 1%
CC(=O)[O][Bi]([c]1ccccc1)[c]1ccccc1 | 30%

SMILES | growth inhibition
CC1=C(SCCO)C(=O)c2ccccc2C1=O | -10%
C/C(=N\O)C1CC2C=C(C#N)C1N(Cc1ccccc1)C2 (configuration not stated) | 13%
CC(Br)C(=O)c1ccc2cc(Br)c3ccccc3c2c1 (configuration not stated) | 5%
Nc1nc(-c2cccnc2)cc(-c2cc(-c3cccnc3)nc(N)n2)n1 | -4%
CCC(C)COC(=O)c1ccc(N=Cc2ccc(C=Nc3ccc(C(=O)OCC(C)CC)cc3)cc2)cc1 (configuration not stated) | -3%
Oc1cccc2c(Cl)ccnc12 | 98% (active)
O=C(O)c1cccc(-c2c3ccc(=O)cc-3oc3cc(O)ccc23)c1 | 6%
CN(CCc1ccccn1)c1ccc2c(c1)Cc1ccccc1-2 | 89% (active)
Cc1cc(S(=O)(=O)/N=C(/NN)NNc2cccc(C(F)(F)F)n2)c(S)cc1Cl | -1%
O=C1C2C(C(=O)N1c1ccc(OCc3ccccc3)cc1)C1c3ccccc3C2C2CCCCN21 (configuration not stated) | 12%
Nc1ccccc1CC(O)C(=O)O (configuration not stated) | 4%
O=C(O)C1CCCCC1c1c2ccc(=O)c(O)c-2oc2c(O)c(O)ccc12 (configuration not stated) | 5%
Cc1ccc2ccc(O)cc2c1 | -32%
O=C1C(=O)c2ccccc2C=C1[N+](=O)[O-] | 54%
COC(=O)c1ccc(NCC2=CC(=O)C=CC2=O)cc1O | 32%
C(CCSC1=NCCN1)CSC1=NCCN1 (tested in a mixture with another compound) | 52%
N#Cc1c(N)[nH]c2ccc(Sc3ccccc3)cc12 | 37%
CC[C@@]1(O)C(=O)OCc2c1cc1n(c2=O)Cc2cc3c(N)cccc3nc2-1 | -11%

— PubChem BioAssay (NCI)
